Out of some 48,000 compounds screened, about 13,000 (27%) showed an effect of 50% or more. This is one part of the list.
Each molecule was assayed on Wolbachia pipientis (assay: Anti-Wolbachia Cell-Based Screen). Settings: 5 µM.
Type: functional
Design: scale not given: in the data most compounds retested in dose-response had high values
With N#Cc1ccc(CS(=O)(=O)NC(=O)c2ccc(C#N)cc2)cc1 the “Percent Effect” value was 0.6106%.
In the case of Cc1cc(CNC(=O)C2CCN(CC(N)=O)CC2)cc(C)n1, the “Percent Effect” value is reported as 2.597%.
In the case of COCCn1ccc(NCc2cc3cc(F)ccc3o2)n1, the “Percent Effect” value is reported as 97.47%.
For Cc1noc(C)c1NC(=O)CCn1cc(Br)ccc1=O, the “Percent Effect” value was 5.297%.
For O=C(NC1CCC1)C1CCC2(CN(C(=O)c3ccco3)C2)O1 (configuration not stated), the “Percent Effect” value was -15.31%.
In the case of COc1c(CNCc2ccc(S(C)(=O)=O)cc2)c(C)nn1C, the “Percent Effect” value is reported as 139.8%.
In the case of CC(=O)c1ccc(-c2cnn(CC(=O)Nc3ccnn3C)c2)nc1, the “Percent Effect” value is reported as -6.817%.
For CN(C)C(=O)NCc1cc2n(n1)CCN(C[C@H]1[C@@H]3CNC[C@@H]31)C2, the “Percent Effect” value was -18.92%.
Cc1cc(N(C)C)nc(C2CCCN2)n1.Cl.Cl (configuration not stated) was tested, and the “Percent Effect” value was 137.4%.
CN(Cc1cc(-c2ccncc2)no1)C(=O)[C@@H]1CSCN1C was tested, and the “Percent Effect” value was 2.417%.
In the case of CC(C(N)=O)N(C)CCCc1cc(-c2ccc(F)cc2)n(C)n1 (configuration not stated), the “Percent Effect” value is reported as 117.2%.
Cc1ccc(NC(=O)c2cccc(OCc3nnnn3C)c2)nc1 was tested, and the “Percent Effect” value was 97.4%.
For CCCNC(=O)N1CCc2ccc(S(=O)(=O)N3CCCC3)cc2C1, the “Percent Effect” value was -4.985%.
For Cc1noc(-c2ccnc(N3CCC(N4CCCC4)CC3)c2)n1, the “Percent Effect” value was -2.845%.
With Cc1noc(-c2cccnc2N2CCOC(C)(c3cnn(C)c3)C2)n1 (configuration not stated) the “Percent Effect” value was -3.53%.
In the case of CN1CCC(c2ncc3c(n2)CCN(C(=O)CC2C=CCC2)C3)CC1 (configuration not stated), the “Percent Effect” value is reported as -2.125%.
For CCc1nc(CNc2cc(C)nc(-c3cccnc3)n2)cs1, the “Percent Effect” value was 88.21%.
In the case of CSc1nc(C2CC2)nc(C)c1C(=O)NCc1cc(C)on1, the “Percent Effect” value is reported as -0.6929%.
With CNS(=O)(=O)CCNc1cc(C)nc2cc(C)nn12 the “Percent Effect” value was -6.261%.
In the case of COc1cccc(CN2CCC3(CCN(c4ncc(F)cn4)CC3)C2)c1.O=C(O)C(F)(F)F, the “Percent Effect” value is reported as -1.729%.
In the case of CCCn1nnnc1CN(c1ccc(N2CCOCC2)cc1)C(C)C, the “Percent Effect” value is reported as -9.048%.
CC(C)(O)CN1CCN(C(=O)COCC(F)(F)F)CC1 was tested, and the “Percent Effect” value was 2.26%.
CCOc1ccc(C#N)cc1NCc1cc(C)on1 was tested, and the “Percent Effect” value was -2.452%.
COCc1cc(C[C@@H]2CC[C@H](O)[C@@H](CN(CC(C)C)CC(C)C)O2)no1 was tested, and the “Percent Effect” value was -3.447%.
In the case of CCOc1cccc(CNCc2ccc(NC(=O)NC(C)C)cc2)c1, the “Percent Effect” value is reported as 132%.
In the case of CC(C)Cc1cc(C(=O)NCCc2nnc(N)s2)n(C)n1, the “Percent Effect” value is reported as 6.947%.
With CCc1cc2cc(OC)c(OC)cc2nc1SCCN1CCCCC1.Cl the “Percent Effect” value was 130.7%.
For CNCc1nc(-c2ccc3c(c2)OCO3)c[nH]1.Cl.Cl, the “Percent Effect” value was -0.9226%.
COc1cc(CNC(=O)N2CCCC2c2cc(C)no2)ccn1 (configuration not stated) was tested, and the “Percent Effect” value was -13.9%.
With CN1CCN(C(=O)c2ccc3c(c2)[nH]c(=O)n3C2CCCC2)CC1 the “Percent Effect” value was 14.39%.
In the case of COc1cc(N(C)CCC(O)c2ccccc2)ncn1 (configuration not stated), the “Percent Effect” value is reported as 13.13%.
COc1ccc(OC)c(C(=O)N(C)Cc2ncc(C)c(OC)c2C)c1 was tested, and the “Percent Effect” value was -4.561%.
With CN(Cc1nc(-c2ccco2)no1)C1CCCN(c2cccnn2)C1 (configuration not stated) the “Percent Effect” value was 4.985%.
In the case of COCCCC1(CO)CCCN(Cc2ccc(F)c(OC)c2)C1 (configuration not stated), the “Percent Effect” value is reported as -7.879%.
In the case of CN(C(=O)c1ccncc1Cl)c1ccccc1S(C)(=O)=O, the “Percent Effect” value is reported as -0.2522%.
With CN(C)CCNC(=O)C1Cc2nc(-c3ccsc3)sc2N1CC1CC1.O=C(O)C(F)(F)F (configuration not stated) the “Percent Effect” value was 106.6%.
In the case of Cn1cnnc1C1CCN(c2nc3ccccc3o2)CC1, the “Percent Effect” value is reported as -4.492%.
COc1ccc(Br)cc1CC(=O)Nc1cc(C)n[nH]1 was tested, and the “Percent Effect” value was -11.39%.
In the case of O=C(Cc1ccsc1)N1CCCC(c2n[nH]c3ncccc23)C1 (configuration not stated), the “Percent Effect” value is reported as 100.9%.
CCn1nc(C)c(CNC(=O)NCC(C)(O)c2ccccc2)c1C (configuration not stated) was tested, and the “Percent Effect” value was 3.084%.
For CC(=O)N[C@@H]1CN(CC(=O)NCc2ccccc2C)C[C@H]1C(C)C, the “Percent Effect” value was -3.086%.
For CN(Cc1ncc[nH]1)CC(c1cccs1)N1CCOCC1 (configuration not stated), the “Percent Effect” value was -1.486%.
For O=C(O)[C@@H]1CCN(C(=O)c2cscn2)[C@@H]1c1ccc(F)cc1, the “Percent Effect” value was 132.5%.
C[C@]1(O)CN(Cc2cscn2)CC[C@@H]1Oc1cccc(F)c1 was tested, and the “Percent Effect” value was 131.8%.
For CN1CCN(CC2CC2)C(=O)c2cnc(N3CCCC3)nc21, the “Percent Effect” value was -1.77%.
For O=C(c1cc(Cl)c2c(c1)OCCO2)N1CCCC(n2cncn2)C1 (configuration not stated), the “Percent Effect” value was -4.605%.
With O=C(CN1CCCC1c1nc(-c2ccccn2)no1)N1CCNCC1 (configuration not stated) the “Percent Effect” value was 2.337%.
With Cc1occc1C(=O)N1CCc2ncnc(-c3cnn(C)c3)c2CC1 the “Percent Effect” value was 2.959%.
In the case of CC(C(=O)N1CCOCC1)N1CCN(Cc2nccn2C)CC1 (configuration not stated), the “Percent Effect” value is reported as 114%.
For Nc1nccnc1CC1CCCN(Cc2cccc3[nH]ccc23)C1 (configuration not stated), the “Percent Effect” value was 126.9%.
In the case of COCC(=O)N1CCN(S(=O)(=O)c2ccccc2)[C@H]2CS(=O)(=O)C[C@H]21, the “Percent Effect” value is reported as 117.3%.
With O=C(NC1CCCCNC1=O)c1cc2ccccc2[nH]c1=O (configuration not stated) the “Percent Effect” value was 20.65%.
In the case of CCOc1c(Cl)cccc1NS(=O)(=O)c1cc(C)c(C(=O)O)s1, the “Percent Effect” value is reported as -12.6%.
In the case of Cc1cc(C)n(CC2CCCN2C(=O)c2ccc3[nH]nnc3c2)n1 (configuration not stated), the “Percent Effect” value is reported as -17%.
O=S(=O)(N1CCN(CC2CC2)CC1)N1CCCC1c1ccco1 (configuration not stated) was tested, and the “Percent Effect” value was 8.161%.
O=C(NCCNc1cnccn1)N1CCCCCC1 was tested, and the “Percent Effect” value was 67.88%.
With Cc1cnn(CC2CCCCN2C(=O)c2cccc(C(N)=O)c2)c1 (configuration not stated) the “Percent Effect” value was 110.6%.
With CN(CC(C)(C)C)c1ccc(C(=O)NCCCc2ccccn2)cn1 the “Percent Effect” value was -1.973%.
In the case of CC(CNC(=O)c1cccc(C#N)c1)N1CCc2ccccc21 (configuration not stated), the “Percent Effect” value is reported as -2.298%.
COCCN1C[C@@H]2CN(Cc3cccc(F)c3)CCC[C@]2(C(=O)O)C1.O=C(O)C(F)(F)F.O=C(O)C(F)(F)F was tested, and the “Percent Effect” value was 4.566%.
COc1ccccc1NC(=O)CSC1CCc2ccccc2NC1=O (configuration not stated) was tested, and the “Percent Effect” value was 14.42%.
With CN(CCO)Cc1nnc(C2CCN(C(=O)C3CCOCC3)CC2)n1C the “Percent Effect” value was -7.962%.
With O=C(NC1CC1)C1(Cc2cc(-c3ccc(F)cc3F)no2)CCOCC1 the “Percent Effect” value was 116.7%.
With Cc1ncncc1C(=O)N1CCCC1c1c(C)nn(C)c1Cl (configuration not stated) the “Percent Effect” value was 95.8%.
With COC(=O)N1CCCN(C(=O)c2cccc3cccnc23)CC1 the “Percent Effect” value was -4.967%.
O=C1c2cccnc2OC(CN2CCOCC2)CN1CC1CC1 (configuration not stated) was tested, and the “Percent Effect” value was 142%.
In the case of O=C1N(C2CCCCC2)C[C@H]2CN(C3CCC3)CCN12, the “Percent Effect” value is reported as -8.618%.
CNc1cncc(C2CCCN(S(C)(=O)=O)C2)n1 (configuration not stated) was tested, and the “Percent Effect” value was -7.969%.
COCCNc1nc(C2CCCC2)nc2c1CCNCC2 was tested, and the “Percent Effect” value was 12.56%.
With CSc1ccc(OC(C)C(=O)Nc2c(C)n[nH]c2C)cc1 (configuration not stated) the “Percent Effect” value was -3.157%.
With O=C(O)C(F)(F)F.O=C1N(CC2CC2)CCC12CCN(Cc1ccoc1)CC2 the “Percent Effect” value was 112.5%.
CN1CCOC(CNCc2coc(-c3cccc(F)c3)n2)C1 (configuration not stated) was tested, and the “Percent Effect” value was 69.38%.
CC1=N[C@@]2(CC[C@@H]3CN(S(=O)(=O)CC(C)C)C[C@@H]32)C(=O)N1CC1CC1 was tested, and the “Percent Effect” value was 5.74%.
With Cc1ccc(C(=O)N2CCN(CCCSCC#N)CC2)o1 the “Percent Effect” value was -4.6%.
In the case of O=C(O)C(F)(F)F.O=C(c1ccncc1F)N1CCc2ncnc(C3CC3)c2CC1, the “Percent Effect” value is reported as 13.05%.
Cc1nn(C)c(C)c1OCC(=O)N1CCCC1 was tested, and the “Percent Effect” value was -17.38%.
In the case of CC(C(=O)N1CCN(C(=O)c2ccc(F)cc2)CC1)n1ccnc1 (configuration not stated), the “Percent Effect” value is reported as -9.233%.

From ChEMBL document CHEMBL3988442, “University of Dundee, Small-Polar-MMV Screening Library” (2021)
